Several values for one entry are separate records, joined by “and”; a condition that tells them apart may be missing. Identical values can stand only once. Results filed as inconclusive are left out. Activity calls are given as the source filed them. Unless noted, no stated cut-off is given here; in the data, active means inhibition above about 80%; inactive means the rest.
Experiments:
[1] = biological target: ATP-dependent translocase ABCB1 (Homo sapiens) (UniProt P08183); assay: MDR1 (ABCB1) efflux transporter inhibition, cell-based (AID 377; in the data active means fluorescence slope change above about 50%); conditions: MDR1-expressing cells, fluorescent substrate accumulation slope; stronger effect = higher value; concentration not given here
Sequence of ATP-dependent translocase ABCB1 (Homo sapiens) (P08183 whole entry, looked up): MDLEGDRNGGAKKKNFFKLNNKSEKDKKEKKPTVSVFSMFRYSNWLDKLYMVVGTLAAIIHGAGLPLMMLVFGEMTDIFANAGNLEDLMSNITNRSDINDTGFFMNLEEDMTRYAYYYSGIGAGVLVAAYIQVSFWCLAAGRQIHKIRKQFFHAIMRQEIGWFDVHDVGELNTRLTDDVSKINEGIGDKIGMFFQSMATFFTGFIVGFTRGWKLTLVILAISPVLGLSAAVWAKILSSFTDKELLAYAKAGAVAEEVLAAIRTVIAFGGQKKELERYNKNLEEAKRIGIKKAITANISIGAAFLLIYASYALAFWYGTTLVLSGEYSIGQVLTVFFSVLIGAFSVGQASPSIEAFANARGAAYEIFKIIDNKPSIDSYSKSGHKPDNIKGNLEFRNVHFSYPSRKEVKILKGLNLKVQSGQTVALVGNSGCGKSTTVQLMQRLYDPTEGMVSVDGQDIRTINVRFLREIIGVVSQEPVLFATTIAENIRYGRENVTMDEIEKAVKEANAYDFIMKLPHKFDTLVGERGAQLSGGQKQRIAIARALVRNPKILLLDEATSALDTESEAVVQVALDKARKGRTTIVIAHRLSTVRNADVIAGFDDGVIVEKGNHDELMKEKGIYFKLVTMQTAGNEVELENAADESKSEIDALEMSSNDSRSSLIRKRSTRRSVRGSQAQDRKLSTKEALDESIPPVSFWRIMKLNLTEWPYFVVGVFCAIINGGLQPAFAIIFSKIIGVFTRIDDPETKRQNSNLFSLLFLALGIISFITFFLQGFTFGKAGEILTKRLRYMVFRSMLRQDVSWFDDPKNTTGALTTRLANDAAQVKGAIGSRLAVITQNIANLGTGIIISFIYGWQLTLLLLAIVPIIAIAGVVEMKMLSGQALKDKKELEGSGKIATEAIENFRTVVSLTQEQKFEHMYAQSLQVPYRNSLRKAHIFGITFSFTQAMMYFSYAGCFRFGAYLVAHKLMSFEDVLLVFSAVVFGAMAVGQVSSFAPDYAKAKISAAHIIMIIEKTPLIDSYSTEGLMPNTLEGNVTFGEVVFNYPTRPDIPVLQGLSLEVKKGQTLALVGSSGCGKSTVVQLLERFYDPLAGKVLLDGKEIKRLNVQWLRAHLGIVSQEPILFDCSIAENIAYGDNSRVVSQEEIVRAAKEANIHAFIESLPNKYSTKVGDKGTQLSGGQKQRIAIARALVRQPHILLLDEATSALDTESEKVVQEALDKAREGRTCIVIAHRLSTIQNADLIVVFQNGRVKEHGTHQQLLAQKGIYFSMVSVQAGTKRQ

[2] = inhibitors of Cryptococcus chitosan production, flow cytometry, Cibacron Brilliant Red staining (AID 1347148; call rule not given here;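 further: compound exposure lasted three days at 37 degrees C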); conditions: Cryptococcus neoformans chitosan, stronger effect = lower value; at 10 µM unless noted
[3] = protection against mutant huntingtin cytotoxicity, PC12 cells, LDH release (AID 1610); conditions: PC12 mutant huntingtin toxicity, final LDH at 4 uM, stronger effect = lower value
[4] = CRL2098 osteosarcoma cell growth inhibition, synergistic combos for chromothripsis tumors, BGB or cisplatin IC20 combos (AID 1671454); conditions: CRL2098 osteosarcoma cells, drug combinations, stronger effect = higher value;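 further: cells exposed for 96 h before readout; 0% = vehicle DMSO and 100% = killing by high DMSO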
[5] = HD-MB03 medulloblastoma cell growth inhibition, synergistic combos for chromothripsis tumors, BGB or cisplatin IC20 combos (AID 1671455; in the data active means inhibition above about 83%;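 further: 0% = vehicle DMSO and 100% = high DMSO as cytotoxic control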); conditions: HD-MB03 medulloblastoma cells, stronger effect = higher value
[6] = UWB1.289 ovarian carcinoma cell growth inhibition, synergistic combos for chromothripsis tumors, BGB or cisplatin combos (AID 1671456); conditions: UWB1.289 ovarian carcinoma cells, stronger effect = higher value;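 further: cells exposed to compound for four days; 0% = vehicle DMSO and 100% = killing by high DMSO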
[7] = LFS_MB_2R medulloblastoma cell growth inhibition, synergistic combos for chromothripsis tumors, cisplatin combos (AID 1671457); conditions: LFS_MB_2R medulloblastoma cells, stronger effect = higher value;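 further: cells exposed to compound for four days before readout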
[8] = UWB1.289_BRCA1 ovarian cancer growth, cell-based, BGB or cisplatin combinations (AID 1671459); conditions: UWB1.289 BRCA1 ovarian carcinoma, drug combinations, stronger effect = higher value
[9] = human astrocyte viability loss, single and combined drugs, cytotoxicity control for chromothriptic childhood tumor combination screen, cell-based, BGB or cisplatin IC20 combos (AID 1671460); conditions: Human astrocytes, drug combinations, stronger effect = higher value;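 further: cells exposed to compounds for 96 hours before viability readout; 0% = vehicle and 100% = killing control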
[10] = Cy5 fluorescence interference with SSB-bound oligo, artefact control for HCV NS3 helicase inhibitor project, biochemical, NIH Clinical Collection, E. coli SSB (AID 743268; call rule not given here)
[11] = test system: Hepatitis C virus NS3 helicase; assay: HCV NS3 helicase inhibitors, primary screen, biochemical, fluorescence polarization, NIH Clinical Collection (AID 743270; call rule not given here); conditions: NS3 helicase binding to Cy5-dT15 DNA, stronger effect = higher value, concentration not given here
[12] = biological target: Single-stranded DNA-binding protein (Escherichia coli (strain K12)) (UniProt P0AGE0); assay: E. coli SSB displacement from DNA, counter-screen for HCV NS3 helicase inhibitor project, biochemical, fluorescence polarization, NIH Clinical Collection (AID 743271; in the data active means inhibition above about 28%); conditions: stronger effect = higher value, concentration not given here
[13] = fluorescence interference in NS3h assay format, artefact control for HCV NS3 helicase inhibitor project, biochemical, NIH Clinical Collection (AID 743272; call rule not given here;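 further: HCV NS3 helicase with a Cy5 labelled single stranded DNA probe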); conditions: fluorescence interference counterscreen, stronger effect = lower value
[14] = modifiers of HSF1 nuclear foci, imaging, Selleck Cancer Library (AID 1347162; in the data active means plate-normalised HSF1 focus index below about 0.46); conditions: human cells, at 10 µM; SSMD: measured here: HSF1 foci SSMD mean; cell count: measured here: cell number; plate-normalised HSF1 focus index: stronger effect = lower value
[15] = measured here: combination with BGB at IC20, at 0.5 µM
[16] = measured here: combination with cisplatin at IC20, at 0.5 µM
[17] = measured here: combo with BGB at IC20, at 0.5 µM
[18] = measured here: combo with cisplatin at IC20, at 0.5 µM
[19] = measured here: inhibition with BGB combination, at 0.05 µM
[20] = measured here: inhibition with cisplatin combination, at 0.05 µM
[21] = measured here: combination with cisplatin, at 0.5 µM
[22] = measured here: combination with cisplatin, at 5 µM
[23] = BGB combination, concentration series, at 5 µM
[24] = cisplatin combination, concentration series, at 5 µM
[25] = measured here: combo with BGB IC20, at 0.5 µM
[26] = measured here: combo with cisplatin IC20, at 0.5 µM

With `COc1c2ccoc2nc2c(OC)c(OCC(O)C(C)(C)O)ccc12` (stereo not drawn) the fluorescence slope change [1] was 3.7% (inactive).
In the case of `CC(CCc1ccc(O)cc1)NCCc1ccc(O)c(O)c1` (stereo not drawn), the fluorescence slope change [1] is reported as 19.4% (inactive).
With `NC(=O)c1cccc(N)c1` the fold fluorescence [2] was 5.59 [at 367.2 µM] (inactive).
`CC(=O)c1c(O)c(C)c(O)c2c1OC1=CC(=O)C(C(C)=O)C(=O)C12C` (stereo not drawn) gave a normalised LDH release [3] of 1.02.
With `CCCC(=O)Nc1ncnc2c1ncn2[C@@H]1O[C@@H]2COP(=O)(O)O[C@H]2[C@H]1OC(=O)CCC` the fold fluorescence [2] was 10.2 [at 101.8 µM] (inactive).
Work on `O=C1C=CC(=C(c2ccc(O)cc2)c2ccc(O)cc2)C=C1` yielded a normalised LDH release [3] of 0.611.
In the case of `O=C(O)c1cc([N+](=O)[O-])ccc1NCCCc1ccccc1`, the fold fluorescence [2] is reported as 4.56 [at 166.5 µM] (inactive).
For `COc1cc(NS(C)(=O)=O)ccc1Nc1c2ccccc2nc2ccccc12`, the inhibition ([4]; at 0.5 µM) was 3.39% (inactive) and -17.2% (inactive), the inhibition [4, 15] was 5.83% and -2.6% and the inhibition [4, 16] was 6.88% and -21.3%. The inhibition ([5]; at 0.5 µM) was 89.9% (active) and 92.8% (active), the inhibition [5, 17] was 85.2% and 89.8% and the inhibition [5, 18] was 93.1% and 93.7%. The inhibition ([6]; at 0.5 µM) was 34.8% (inactive) and 27.8% (inactive), the inhibition [6, 19] was -10.9% and -18.9% and the inhibition [6, 20] was 5.17% and -0.785%. For the same molecule, the inhibition ([7]; at 0.5 µM) was -7.33% (inactive) and -4.82% (inactive), the inhibition [7, 21] was -3.1% and -25.3% and the inhibition [7, 22] was 21% and 20.3%. The inhibition [8, 23] was 79.6% and 77.5%, the inhibition ([8]; at 0.5 µM) was 31% (inactive) and 27.1% (inactive) and the inhibition [8, 24] was 109% and 107%. The inhibition ([9]; at 0.5 µM) was 47.7% (inactive) and 54% (inactive), the inhibition [9, 25] was 46.6% and 56.1% and the inhibition [9, 26] was 26.6% and 33.1%.
With `N=c1ccn2c(n1)O[C@H]1[C@H](O)[C@@H](CO)O[C@H]12` the inhibition ([4]; at 0.5 µM) was 32.1% (inactive), the inhibition [4, 15] was -10.4% and the inhibition [4, 16] was 52.4%. The inhibition ([5]; at 0.5 µM) was 89.9% (active), the inhibition [5, 17] was 84% and the inhibition [5, 18] was 91.1%. The inhibition ([6]; at 0.5 µM) was 1.85% (inactive), the inhibition [6, 19] was -40.2% and the inhibition [6, 20] was -14.8%. For the same molecule, the inhibition ([7]; at 0.5 µM) was -10.7% (inactive), the inhibition [7, 21] was 6.24% and the inhibition [7, 22] was 44.7%. For the same molecule, the inhibition [8, 23] was 22.3%, the inhibition ([8]; at 0.5 µM) was 7.05% (inactive) and the inhibition [8, 24] was 41.2%. For the same molecule, the inhibition ([9]; at 0.5 µM) was 27.9% (inactive), the inhibition [9, 25] was 22.9% and the inhibition [9, 26] was 18.2%.
For `CC(C)C[C@H]1C(=O)N2CCC[C@H]2[C@]2(O)O[C@](NC(=O)[C@@H]3C=C4c5cccc6[nH]c(Br)c(c56)C[C@H]4N(C)C3)(C(C)C)C(=O)N12`, the fluorescence slope change [1] was 115% (active).
For `C[C@H]1C[C@H]2[C@@H]3CCC4=CC(=O)C=C[C@]4(C)[C@@]3(F)[C@@H](O)C[C@]2(C)[C@@]1(O)C(=O)CO`, the fluorescence slope change [1] was 18% (inactive).
In the case of `CC(=O)[C@H]1CC[C@H]2[C@@H]3CCC4=CC(=O)CC[C@]4(C)[C@H]3CC[C@]12C`, the fluorescence slope change [1] is reported as 82.5% (active), the fluorescence ratio [10] is reported as 0.96 (inactive) and the inhibition [11] is reported as -6.73% (inactive). For the same molecule, the inhibition [12] was 1.44% (inactive) and the fluorescence ratio [13] was 0.92 (inactive).
With `COC1=C(OC)C(=O)C(C/C=C(\C)CC/C=C(\C)CC/C=C(\C)CC/C=C(\C)CC/C=C(\C)CC/C=C(\C)CC/C=C(\C)CC/C=C(\C)CC/C=C(\C)CCC=C(C)C)=C(C)C1=O` the SSMD [14] was 2.18, the cell count [14] was 7460 and the plate-normalised HSF1 focus index [14] was 1.08 (inactive).
In the case of `COc1cc([C@@H]2c3cc4c(cc3[C@@H](O[C@@H]3O[C@@H]5CO[C@@H](c6cccs6)O[C@H]5[C@H](O)[C@H]3O)[C@H]3COC(=O)[C@H]23)OCO4)cc(OC)c1O`, the inhibition ([4]; at 0.5 µM) is reported as 5.54% (inactive) and 23.7% (inactive), the inhibition [4, 15] is reported as 22% and 28.7% and the inhibition [4, 16] is reported as -12.5% and 10.8%. For the same molecule, the inhibition ([5]; at 0.5 µM) was 96.4% (active) and 98.5% (active), the inhibition [5, 17] was 94.6% and 97.5% and the inhibition [5, 18] was 96.6% and 99.1%. For the same molecule, the inhibition ([6]; at 0.5 µM) was 18.6% (inactive) and 46.3% (inactive), the inhibition [6, 19] was -23.8% and 2.23% and the inhibition [6, 20] was -2.66% and 12.3%. The inhibition ([7]; at 0.5 µM) was -16.4% (inactive) and -13.1% (inactive), the inhibition [7, 21] was -12.1% and -0.448% and the inhibition [7, 22] was -6.88% and 18.4%. For the same molecule, the inhibition [8, 23] was 94.5% and 109%, the inhibition ([8]; at 0.5 µM) was 16.2% (inactive) and 36.5% (inactive) and the inhibition [8, 24] was 117% and 124%. The inhibition ([9]; at 0.5 µM) was 47.8% (inactive) and 52.6% (inactive), the inhibition [9, 25] was 42.5% and 54.3% and the inhibition [9, 26] was 28% and 33.1%.
With `C[C@H]1O[C@@H](O[C@H]2[C@@H](O)C[C@H](O[C@H]3[C@@H](O)C[C@H](O[C@H]4CC[C@@]5(C)[C@H](CC[C@@H]6[C@@H]5C[C@@H](O)[C@]5(C)[C@@H](C7=CC(=O)OC7)CC[C@]65O)C4)O[C@@H]3C)O[C@@H]2C)C[C@H](O)[C@@H]1O` the fluorescence slope change [1] was 24.1% (inactive).
For `COc1ccc(C(Cl)=C(c2ccc(OC)cc2)c2ccc(OC)cc2)cc1`, the fluorescence slope change [1] was 9.3% (inactive).

Source: PubChem BioAssay
